Inconclusive results are not listed. Active and inactive are the calls of the source. Calls follow the shape of the dose curve; as a rule, active = well fitted inhibition curve with a large enough effect; inconclusive = small, poorly fitted or top-dose-only effect, or effect the other way; inactive = flat fitted curve, though single readings scatter.
What follows are compounds tested against ATP-dependent 6-phosphofructokinase (Trypanosoma brucei brucei) (UniProt O15648) (assay: qHTS Assay to Find Inhibitors of T. brucei phosphofructokinase: hit validation (AID 492961;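 also: luminescence reports ADP formed as PFK phosphorylates fructose-6-phosphate with ATP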)). Details: T. brucei PFK, ADP-Glo luminescence; series mostly up to 51.4 µM.
Chain of ATP-dependent 6-phosphofructokinase (Trypanosoma brucei brucei) (O15648 whole entry, looked up): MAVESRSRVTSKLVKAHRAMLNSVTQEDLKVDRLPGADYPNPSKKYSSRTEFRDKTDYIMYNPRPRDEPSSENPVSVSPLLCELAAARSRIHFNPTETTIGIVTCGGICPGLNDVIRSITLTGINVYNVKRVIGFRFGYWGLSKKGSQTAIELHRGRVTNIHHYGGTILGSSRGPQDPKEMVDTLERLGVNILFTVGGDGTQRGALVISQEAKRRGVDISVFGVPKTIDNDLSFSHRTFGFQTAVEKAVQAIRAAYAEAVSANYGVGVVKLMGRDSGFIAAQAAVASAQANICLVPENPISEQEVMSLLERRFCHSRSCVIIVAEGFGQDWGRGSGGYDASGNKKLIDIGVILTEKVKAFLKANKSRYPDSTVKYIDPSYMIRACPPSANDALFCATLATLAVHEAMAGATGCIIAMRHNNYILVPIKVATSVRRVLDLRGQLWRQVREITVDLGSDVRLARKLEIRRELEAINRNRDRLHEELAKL
Method in brief: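 Reaction: 0.1 M triethanolamine pH 8.0, 5 mM MgCl2, F6P 0.5 mM, ATP 0.1 mM, PFK 1.25 nM, 45 min RT. Read-out: ADP-Glo luminescence. Analysis: concentration-response fits, classed by r2 and efficacy.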
`CN(C)CC/C=C1\c2ccccc2Sc2ccc(Cl)cc21` was tested, and the outcome was “inactive”.
For `CC(C)(C(=O)c1cccnc1)c1cccnc1`, the outcome was “inactive”.
In the case of `Oc1ccc(Cl)c2cccnc12`, the outcome is reported as “inactive”.
With `CN1CCN(CCCN2c3ccccc3Sc3ccc(S(=O)(=O)N(C)C)cc32)CC1` the outcome was “inactive”.
For `Cc1ccc(O)c2ncccc12`, the outcome was “inactive”.
`COc1c2occc2c(OC)c2c(=O)cc(C)oc12` was tested, and the outcome was “inactive”.
In the case of `NC(CO)(CO)CO`, the outcome is reported as “inactive”.
`CCCCCCCCCCCCCCCCCC(=O)OCC(O)CO` (centres undefined) was tested, and the outcome was “inactive”.
With `C#C[C@]1(OC(C)=O)CC[C@H]2[C@@H]3CCC4=C[C@@H](OC(C)=O)CC[C@@H]4[C@H]3CC[C@@]21C` the outcome was “inactive”.
For `Cc1c(F)c(N2CCNC(C)C2)cc2c1c(=O)c(C(=O)O)cn2C1CC1` (centres undefined), the outcome was “inactive”.
With `CCCCOc1ccc(OCCCN2CCOCC2)cc1` the outcome was “inactive”.
For `CCN(CC)CCOc1ccc(C(O)(Cc2ccc(Cl)cc2)c2ccc(C)cc2)cc1` (centres undefined), the outcome was “inactive”.
`O=C(O)CCCCC(=O)O` was tested, and the outcome was “inactive”.
For `CC(C)(CO)[C@@H](O)C(=O)NCCCO`, the outcome was “inactive”.
`Cc1ncc(CSSCc2cnc(C)c(O)c2CO)c(CO)c1O` was tested, and the outcome was “inactive”.
`CCCCCCc1ccc(O)cc1O` was tested, and the outcome was “inactive”.
With `CN(C)CCCOc1nn(Cc2ccccc2)c2ccccc12` the outcome was “inactive”.
For `CCCCCCCCCCCCCCCCOP(=O)([O-])OCC[N+](C)(C)C`, the outcome was “inactive”.
In the case of `CCn1cc(C(=O)O)c(=O)c2cnc(N3CCCC3)nc21`, the outcome is reported as “inactive”.
`CC(O)(P(=O)(O)O)P(=O)(O)O` was tested, and the outcome was “inactive”.
For `CC(C)(C)CC(C)(C)c1ccc(O)c(Cc2ccc(Cl)cc2Cl)c1`, the outcome was “inactive”.
For `O=C(COc1ccc(Cl)cc1)N1CCN(Cc2ccc3c(c2)OCO3)CC1`, the outcome was “inactive”.
`CC/C(=C(/CC)c1ccc(O)cc1)c1ccc(O)cc1` was tested, and the outcome was “inactive”.
`Clc1ccc2c(c1)CCc1cccnc1C2=C1CCNCC1` was tested, and the outcome was “inactive”.
`CCCCCCC[N+](CC)(CC)CCCCc1ccc(Cl)cc1` was tested, and the outcome was “inactive”.
In the case of `C=CCc1ccc(O)c(OC)c1`, the outcome is reported as “inactive”.
In the case of `COC1=CC(=O)C[C@@H](C)[C@]12Oc1c(Cl)c(OC)cc(OC)c1C2=O`, the outcome is reported as “inactive”.
For `CN1CCN(C(c2ccccc2)c2ccccc2)CC1`, the outcome was “inactive”.
`CN(C(=O)CN(CCO)CC(=O)N(C)C(C)(C)Cc1ccccc1)C(C)(C)Cc1ccccc1` was tested, and the outcome was “inactive”.
With `COc1cc2c(cc1OC)C(C(C(=O)N(CCc1ccc(OC)c(OC)c1OC)CCc1ccc(OC)c(OC)c1OC)c1ccccc1)=NCC2` (centres undefined) the outcome was “inactive”.
`CC(=O)Oc1ccc(C(=C2CCCCC2)c2ccc(OC(C)=O)cc2)cc1` was tested, and the outcome was “inactive”.
For `Nc1ccc(C(=O)O)cc1`, the outcome was “inactive”.
With `C[C@H]1C[C@H]2[C@@H]3CCC4=CC(=O)C=C[C@]4(C)[C@@]3(Cl)[C@@H](O)C[C@]2(C)[C@@]1(O)C(=O)CO` the outcome was “inactive”.
For `CCN(CCCc1ccccc1)CCCc1ccccc1`, the outcome was “inactive”.
For `Cc1c(N(C)CS(=O)(=O)O)c(=O)n(-c2ccccc2)n1C`, the outcome was “inactive”.
With `C[C@@H]1CN(CCCn2c3ccccc3c3ccccc32)C[C@H](C)N1` the outcome was “inactive”.
For `CCCCOc1cc(C(=O)NCCN(CC)CC)c2ccccc2n1`, the outcome was “inactive”.
In the case of `CC(O)C(=O)O` (centres undefined), the outcome is reported as “inactive”.
With `COc1ccc(/C=C/C(=O)c2ccc(OC)cc2OC)cc1` the outcome was “inactive”.

Reference: PubChem BioAssay (NCATS)
